From PubChem
Pf apPOL inh – Pf-apPOL DNA polymerase inhibition | Recombinant Pf-apPOL, molecular beacon fluorescence, 1.5 h | inhibition, % at 10 µM | 210,000 compounds, 0.25% hits
mHTT-CaM PPI inh – disrupts binding of mutant huntingtin to calmodulin; 190,000 compounds, 3.6% hits; P42858; AID 1671202; inhibition, % at 15 µM; AlphaScreen His-mHTT/GST-CaM binding, luminescence;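 note: 0% = both proteins with DMSO and 100% = one protein alone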
Target sequence (P42858 whole entry, looked up, stated change not applied): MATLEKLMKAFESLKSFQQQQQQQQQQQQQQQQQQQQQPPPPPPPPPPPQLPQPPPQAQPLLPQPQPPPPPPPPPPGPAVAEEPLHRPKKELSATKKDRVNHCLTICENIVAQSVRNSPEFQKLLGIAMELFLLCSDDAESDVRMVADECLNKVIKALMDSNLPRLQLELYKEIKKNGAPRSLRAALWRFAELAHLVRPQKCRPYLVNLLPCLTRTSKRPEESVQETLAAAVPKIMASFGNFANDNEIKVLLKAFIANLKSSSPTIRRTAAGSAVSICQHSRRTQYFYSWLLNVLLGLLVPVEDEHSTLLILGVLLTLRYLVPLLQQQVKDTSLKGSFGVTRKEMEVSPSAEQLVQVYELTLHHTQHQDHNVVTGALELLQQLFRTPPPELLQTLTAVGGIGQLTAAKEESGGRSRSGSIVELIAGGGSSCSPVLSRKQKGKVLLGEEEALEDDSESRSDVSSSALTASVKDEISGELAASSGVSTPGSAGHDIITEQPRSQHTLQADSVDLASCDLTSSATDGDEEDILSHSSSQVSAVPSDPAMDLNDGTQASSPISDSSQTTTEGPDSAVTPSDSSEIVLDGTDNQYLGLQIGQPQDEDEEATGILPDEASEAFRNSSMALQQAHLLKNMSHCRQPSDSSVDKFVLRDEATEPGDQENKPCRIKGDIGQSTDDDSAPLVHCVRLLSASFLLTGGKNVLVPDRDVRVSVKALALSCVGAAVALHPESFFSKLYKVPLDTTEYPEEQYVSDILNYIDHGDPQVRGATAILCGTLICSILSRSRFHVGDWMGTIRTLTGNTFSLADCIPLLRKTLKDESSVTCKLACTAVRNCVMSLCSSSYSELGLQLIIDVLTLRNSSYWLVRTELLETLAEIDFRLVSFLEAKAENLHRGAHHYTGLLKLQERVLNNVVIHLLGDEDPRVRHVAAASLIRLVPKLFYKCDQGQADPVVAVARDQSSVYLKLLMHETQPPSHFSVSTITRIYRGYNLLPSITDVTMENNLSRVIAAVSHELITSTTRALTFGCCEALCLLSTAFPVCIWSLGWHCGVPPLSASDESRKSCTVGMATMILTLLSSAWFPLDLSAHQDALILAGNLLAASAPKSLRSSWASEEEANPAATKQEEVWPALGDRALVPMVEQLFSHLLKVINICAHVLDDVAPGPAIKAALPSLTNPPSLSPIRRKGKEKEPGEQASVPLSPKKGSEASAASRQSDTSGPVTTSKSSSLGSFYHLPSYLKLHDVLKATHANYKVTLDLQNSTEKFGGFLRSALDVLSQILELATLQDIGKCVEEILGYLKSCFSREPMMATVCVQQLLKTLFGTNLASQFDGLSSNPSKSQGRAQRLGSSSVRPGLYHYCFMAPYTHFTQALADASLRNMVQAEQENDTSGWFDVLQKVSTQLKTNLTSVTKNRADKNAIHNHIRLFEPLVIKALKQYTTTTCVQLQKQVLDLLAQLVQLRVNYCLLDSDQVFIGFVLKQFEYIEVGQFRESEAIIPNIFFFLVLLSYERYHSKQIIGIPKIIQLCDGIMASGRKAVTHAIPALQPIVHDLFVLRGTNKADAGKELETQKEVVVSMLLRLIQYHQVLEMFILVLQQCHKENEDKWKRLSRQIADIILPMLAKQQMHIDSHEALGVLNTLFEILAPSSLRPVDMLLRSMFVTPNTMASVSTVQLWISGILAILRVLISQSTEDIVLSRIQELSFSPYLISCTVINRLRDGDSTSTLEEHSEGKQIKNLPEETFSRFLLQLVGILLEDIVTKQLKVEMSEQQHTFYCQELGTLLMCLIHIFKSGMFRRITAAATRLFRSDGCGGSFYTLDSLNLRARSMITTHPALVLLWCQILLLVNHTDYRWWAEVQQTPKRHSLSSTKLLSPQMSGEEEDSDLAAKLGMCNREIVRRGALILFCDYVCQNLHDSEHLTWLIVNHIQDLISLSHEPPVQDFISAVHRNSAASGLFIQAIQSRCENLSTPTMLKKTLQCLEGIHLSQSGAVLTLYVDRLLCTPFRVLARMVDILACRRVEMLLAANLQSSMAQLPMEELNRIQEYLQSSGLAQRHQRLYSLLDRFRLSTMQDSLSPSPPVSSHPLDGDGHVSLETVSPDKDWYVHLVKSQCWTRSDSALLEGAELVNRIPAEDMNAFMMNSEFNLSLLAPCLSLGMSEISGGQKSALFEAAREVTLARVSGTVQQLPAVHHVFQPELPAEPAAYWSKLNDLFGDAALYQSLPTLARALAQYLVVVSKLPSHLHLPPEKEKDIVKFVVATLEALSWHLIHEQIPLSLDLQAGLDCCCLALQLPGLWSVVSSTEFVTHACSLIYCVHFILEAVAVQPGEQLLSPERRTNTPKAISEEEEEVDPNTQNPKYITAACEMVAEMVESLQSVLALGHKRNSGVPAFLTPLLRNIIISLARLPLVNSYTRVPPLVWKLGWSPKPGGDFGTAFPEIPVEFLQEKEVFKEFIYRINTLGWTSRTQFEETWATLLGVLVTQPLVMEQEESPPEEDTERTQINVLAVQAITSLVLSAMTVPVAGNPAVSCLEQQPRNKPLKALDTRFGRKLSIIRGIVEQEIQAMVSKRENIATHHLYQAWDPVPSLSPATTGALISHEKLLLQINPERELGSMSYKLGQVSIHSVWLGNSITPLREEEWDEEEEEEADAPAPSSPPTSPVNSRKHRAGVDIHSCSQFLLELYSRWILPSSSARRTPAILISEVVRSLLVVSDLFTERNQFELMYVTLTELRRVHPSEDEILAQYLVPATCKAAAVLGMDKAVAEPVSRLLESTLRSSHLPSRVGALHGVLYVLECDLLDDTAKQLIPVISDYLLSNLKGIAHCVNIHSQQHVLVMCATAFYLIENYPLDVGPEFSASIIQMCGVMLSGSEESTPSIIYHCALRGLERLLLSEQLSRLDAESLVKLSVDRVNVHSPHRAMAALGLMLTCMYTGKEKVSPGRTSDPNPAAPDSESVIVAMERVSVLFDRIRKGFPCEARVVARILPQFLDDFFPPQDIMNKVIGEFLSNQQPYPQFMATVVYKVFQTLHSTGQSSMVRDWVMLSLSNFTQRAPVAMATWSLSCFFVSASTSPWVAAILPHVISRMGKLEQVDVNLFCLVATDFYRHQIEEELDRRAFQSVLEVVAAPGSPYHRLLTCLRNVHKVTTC
* marks the source's active call; other numbers are inactive results; nt = not tested or not shown; ! = a repeat was not active. A selection: hits, their analogues and other compounds. The true share with any hit is near 3.6%. Cut-off read from the data, not from the text of the source: active = inhibition above about 50%; inactive = the rest.

SMILES	Pf apPOL inh	mHTT-CaM PPI inh
COc1ccc(-c2nc3cc(C(C)(C)C)ccc3o2)cc1O	4	61*
Cn1cnc2c1CN(CC(=O)NCc1ccncc1)CC2	-7	7
COc1ccc(OCCOCCN2CCCCC2)cc1	-1	0
CCc1cccc(C)c1NC(=O)C1CC(=O)N(c2ccc(F)cc2)C1 (stereo not drawn)	3	1
CCC1=NN(C(=O)c2ccc(Br)cc2)C(O)(c2ccccc2)C1 (stereo not drawn)	5	36
CCc1c(C)sc(NC(=O)CCCn2nc([N+](=O)[O-])c(Br)c2C)c1C#N	-3	2
O=C(NC(Nc1ccc([N+](=O)[O-])cc1)C(Cl)(Cl)Cl)c1cccc(Cl)c1 (stereo not drawn)	0	100*
CCc1ccccc1NC(=O)NCc1ccnc(N(CC)CC)c1	3	-7
CS(=O)(=O)N(Cc1ccccc1Cl)c1ccc(C(=O)N2CCc3ccccc3C2)cc1	-1	98*
Cc1nc(-c2cn(C)c3ncccc23)sc1C(=O)N1CCN(c2ccccc2)CC1	-6	55*
O=C(c1cccs1)N1CCN(c2ccc3nnc(-c4ccco4)n3n2)CC1	1	56*
CC(=O)c1ccc(NC(=O)c2cccnc2Cl)cc1	-1	6
Cc1cccc(NC(c2cccc([N+](=O)[O-])c2)c2ccc3ccc(C)nc3c2O)n1 (stereo not drawn)	-10	70*
CC1CCCC(NC(=O)C(Cc2ccccc2)NS(=O)(=O)c2ccc(Cl)cc2)C1C (stereo not drawn)	-1	-10
CCc1ccccc1NC(=O)Nc1ccc(OC)cc1	1	4
COc1ccc(Cl)cc1NC(=O)C(Cc1ccccc1)N1C(=O)C2C3CCC(C3)C2C1=O (stereo not drawn)	-1	32
Cn1ccc2c(-c3cccc4ccccc34)cc3c(c21)C1CCC3O1 (stereo not drawn)	-2	30
O=[N+]([O-])c1ccc(Nc2nc(-c3ccccn3)cs2)cc1	5	48
CN1C(=CC=Cc2cc[n+](CCO)c3ccccc23)Sc2ccccc21	78*	95*
Cc1cc2[nH]c(C(=O)Nc3cccc(Cl)c3C)c(CN3CCOCC3)c2s1	15	36
O=C(c1ccc(Cl)cc1)N(c1ccc(Cl)cc1)C1C=CS(=O)(=O)C1 (stereo not drawn)	0	1
CCN(CC)c1ccc(NC(=O)c2ccc(OC)c([N+](=O)[O-])c2)cc1	-1	62*
O=c1oc2ccc(Cl)cc2n1CNc1ccccc1F	63*	3
O=C(O)CN(C1CCCCC1)S(=O)(=O)c1ccc(Br)cc1	68*	-2
O=C1CC(c2cccs2)CC2=C1C(c1ccc(Cl)c(Cl)c1)Nc1ccccc1N2 (stereo not drawn)	-3	77*
SMILES	Pf apPOL inh	mHTT-CaM PPI inh
CCC(=O)N1N=C(CC)CC1(O)c1ccc(Br)cc1 (stereo not drawn)	-4	6
CSCCC(C(=O)O)n1c(O)c(C2=c3cc(Br)ccc3=NC2=O)sc1=S (stereo not drawn)	nt	51*
CCNC(=O)c1sc(-c2ccccc2F)nc1C	-4	-3
O=C(Nc1nccn(-c2cccc(Cl)c2)c1=O)c1ccccn1	-3	-4
Cc1c(C(=O)N2CCCC2)oc2ccc(S(=O)(=O)N3CCCCC3)cc12	-6	5
O=C(NCc1cccc(Cl)c1)C1CCc2sc(C(=O)N3CCOCC3)cc2C1 (stereo not drawn)	-2	5
CC1C(=O)N(Cc2cn(CCC3OCCO3)nn2)CCS(=O)(=O)N1Cc1ccc(-c2ccc(Cl)c(Cl)c2)cc1 (stereo not drawn)	-16	96*
COc1ccc(C2CC(C3C(=O)c4ccccc4C3=O)=NN2)cc1 (stereo not drawn)	-1	100*
O=C(Nc1nc2c(s1)C(=O)CCC2)c1cnc2ccccc2n1	10	5
O=C(NCCCN1CCCc2ccccc21)C1CCc2nc(N3CCOCC3)ncc2C1 (stereo not drawn)	-6	30
c1ccc(Cn2cnnc2C2CCCN(C3CCOCC3)C2)cc1 (stereo not drawn)	1	-6
Cc1cc(N)c(-n2c(C)c3c(C)nnc(C)c3c2C)cc1C	0	88*
COc1ccc(NC2C3CC4CC(C3)CC2C4)cc1OC (stereo not drawn)	-3	62*
CC1CCN(Cc2csc(N3CCN(C(=O)c4cc(F)ccc4F)CC3)n2)CC1	-4	14
Cc1ccccc1-n1nc2c(c1NC(=O)c1cccc(Cl)c1)CSC2	-5	71*
Cc1ccc(OCC(=O)Nc2ccc(I)cc2)cc1	-3	-7
Cc1cccc(NC(=O)CN2C(=O)C(c3ccccc3)=NC23CCCCC3)c1	-4	-3
CC(C)(Oc1ccc(Cl)cc1)C(=O)NCCn1ccc2ccccc21	2	8
COc1ccc(NC(=O)N2CCc3cn(C)c4cccc(c34)C2)cc1Cl	-2	18
C=CCn1cnc2c(-c3ccc(OC)cc3)csc2c1=O	-1	-21
COc1ccc(-c2c(C)c3ccc(O)c(CN(C)C)c3oc2=O)cc1	-56	9
CC1(C)OC(=O)N2c3ccccc3NC21C (stereo not drawn)	nt	-4
COc1ccc(-c2noc(C3CCCN3C(=O)c3ccc(NC(C)=O)cc3)n2)cc1 (stereo not drawn)	-1	5
CC(=O)N1CCc2[nH]c3ccc(C(=O)NCc4ccc(N5CCCC5)cc4)cc3c2C1	-2	89*
Cc1ccc(NC(=O)Cn2nc(N3CCCCCC3)c3ccccc3c2=O)c(C)c1	0	-2
SMILES	Pf apPOL inh	mHTT-CaM PPI inh
Cc1ccc(C2C3=C(Nc4ncnn42)c2ccccc2OC3c2cccc([N+](=O)[O-])c2)cc1 (stereo not drawn)	0	50*
O=C1OCCN1C(=O)[C@H]1[C@H](c2ccc(Cl)cc2)C(c2cccc(Cl)c2)=NN1c1ccccc1	-5	46
COCC(=O)N1CCc2c(c(C(=O)NCc3cccc(C)c3)nn2C)C1	-3	-2
NNC(=O)CNC(=O)c1ccccc1	62*	0
Cc1cccc(NC(=O)N2CC3CCCN3c3ccccc32)c1C (stereo not drawn)	-3	30
COc1ccc(OC)c(S(=O)(=O)n2nnc3ccccc32)c1	-4	100*
COc1ccc(OC)c(Nc2nc(Cl)nc(Nc3cc(OC)ccc3OC)n2)c1	-2	53*
Cc1csc(NC(=O)CCCSc2ccc(NC(=O)C3CC3)nn2)n1	-7	-8
COc1cccc(C2CC(c3ccc(Cl)cc3Cl)n3nc(N)nc3N2)c1 (stereo not drawn)	2	52*
FC(F)(F)c1ccc2c(c1)nc(SCc1ccccc1)n2CCc1ccccc1	-13	nt
O=C(C1CCCCC1)N1CCCC(c2ccnc(Nc3cccc(F)c3)n2)C1 (stereo not drawn)	-3	72*
COc1ccc(C=C2Oc3c(ccc4c3CN(Cc3cccnc3)CO4)C2=O)c(OC)c1	-5	18
O=C(c1nn2c(c1Cl)NC(c1ccccc1)CC2C(F)(F)F)N1CCCCC1 (stereo not drawn)	-1	14
CCN1CCCC1CNC(=O)c1cc(-c2ccc(Br)s2)nc2ccccc12 (stereo not drawn)	-2	6
CCn1cc(C2=CCN(C(=O)Nc3ccc4c(c3)OCCO4)CC2)c2cccnc21	-4	34
